Screening data as filed in PubChem BioAssay.
Sm TGR inh – inhibitors of Schistosoma mansoni thioredoxin glutathione reductase; Potency, µM (top dose mostly 114 µM), for inactives: top-dose activity change, negative = inhibition, actives largely listed as inhibitors; purified TGR, DTNB reduction, TNB absorbance 405 nm; hit rate 3% among 360,000; Q962Y6; further: nearly all actives have a fitted effect of over 60% in size
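TGR 20 nM + NADPH 100 uM (dispensed conc.), cpd preinc 15 min RT; start with NADPH (500 uM addition) then DTNB (15 mM addition). Kinetic TNB absorbance, 405 nm filter. Four-parameter Hill fit across titration.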
FMDV inh – antivirals against foot and mouth disease virus | FMDV antiviral cell-based qHTS | Potency, µM (highest dose often 57.9 µM), for the others: at the top dose activity change, negative = inhibition, usual class: inhibitors | hit rate 1.2% among 410,000; calls by dose curve; tested in HEK293T cells; further: read-out not given here; nearly all actives have a fitted effect of over 45% in size
AmpC inh detg – AmpC beta-lactamase inhibition with detergent present. AmpC hydrolysis of nitrocefin, absorbance 480 nm, 0.01% Triton. P00811. Potency, µM (series often up to 114 µM), inactives show at the top dose activity change, negative = inhibition, actives largely listed as inhibitors. hit rate 0.041% among 370,000;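 further: 0% = no-compound wells and -100% = no-enzyme wells; nearly all actives have a fitted effect of over 25% in size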
Target sequence (P00811 whole entry, looked up): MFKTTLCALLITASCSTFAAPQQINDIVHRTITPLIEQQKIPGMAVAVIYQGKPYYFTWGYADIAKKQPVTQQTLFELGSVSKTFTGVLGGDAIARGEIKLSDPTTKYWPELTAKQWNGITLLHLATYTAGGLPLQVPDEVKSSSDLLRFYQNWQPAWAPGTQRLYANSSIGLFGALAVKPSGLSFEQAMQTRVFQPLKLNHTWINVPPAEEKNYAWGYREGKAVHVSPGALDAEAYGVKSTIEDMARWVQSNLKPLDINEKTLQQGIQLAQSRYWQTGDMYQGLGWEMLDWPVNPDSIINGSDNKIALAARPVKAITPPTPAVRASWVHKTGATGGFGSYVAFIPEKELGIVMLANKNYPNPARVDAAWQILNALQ
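20 mM phosphate pH 7.0 + 0.01% (detergent screen) or 0.0001% Triton X-100; 5.3 nM AmpC reagent; cpd preinc 15 min RT; nitrocefin (800 uM stock) to start; A480 q20 s × 4 min; Activity was normalised to no-enzyme and no-compound control wells.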
AMA1 RON2 block – inhibitors of Plasmodium falciparum AMA1-RON2 interaction | AlphaScreen AMA1-biotinylated RON2 peptide binding | Potency, µM (titrated, usually from 58.2 µM), for the others: at the top dose activity change, negative = inhibition, actives largely listed as inhibitors | hit rate 0.2% among 360,000 | AID 720542;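 further: 0% = vehicle wells and -100% = peptide control; nearly all actives have a fitted effect of over 45% in size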
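AMA1 (3D7) with his tag at 25 nM final met compounds first, then biotinylated RON2 peptide at 25 nM; detection used donor plus acceptor beads, 10 µg/mL apiece, read by AlphaScreen after 30 min at room temperature.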
AmpC inh no detg – inhibitors of E. coli AmpC beta-lactamase without detergent | P00811 | AmpC nitrocefin hydrolysis, absorbance 480 nm, 0.0001% Triton | Potency, µM (highest dose often 57.1 µM), for the others: at the highest dose activity change, negative = inhibition, most hits filed as inhibitors | hit rate 0.52% among 330,000 | AID 485341;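 further: plate controls were no compound for no effect and no enzyme for full effect; nearly all actives have a fitted effect of over 20% in size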
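20 mM phosphate pH 7.0 + 0.01% (detergent screen) or 0.0001% Triton X-100; 5.3 nM AmpC reagent; cpd preinc 15 min RT; nitrocefin (800 uM stock) to start; A480 q20 s × 4 min; Activity was normalised to no-enzyme and no-compound control wells.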
Starred values were filed as active, the others as inactive; u = inconclusive; x = no result shown; [ ] = another dose, or the depositor's remark. Most compounds without a hit are left out; they make up all but 4.1% or so of the library. Unless noted, the call rests on the fitted dose curve; in most records, active means well fitted curve in the direction sought with a large enough effect; inconclusive means small, poorly fitted or top-dose-only effect, or another doubt; inactive means no such curve, though single readings can be large; an effect the other way counts as inactive or inconclusive. Unless noted, on the % scale 0 is the no-effect control and ±100 the full control effect; potency means the concentration at half of the fitted maximal effect.

SMILES	Sm TGR inh	FMDV inh	AmpC inh detg	AMA1 RON2 block	AmpC inh no detg
COc1ccc(NC(=O)C(C)(C)Oc2ccc(Cl)cc2)cn1	1%	-24%	3%	2%[11.6 µM]	-10%
COc1cc(=O)n2c(c1C(=O)N(C)Cc1cscn1)CCN(Cc1c(C)[nH]c3ccccc13)CC2	x	-6%	x	x	x
COc1cccc(-c2nc(-c3ccc4c(c3)-c3ccccc3S4(=O)=O)c(-c3ccccc3)[nH]2)c1OC	u	0%	-6%	26%	u
O=C(CCCc1c[nH]c2ccccc12)N1CCOCC1	1%	44%	2%	-5%	-2%
CC1CCC2(CC1)NC(=O)N(CC(=O)Nc1sc3c(c1C(N)=O)CCC3)C2=O (stereo not given)	40µM*	-3%	-11%	24%	2%[11.4 µM]
OCCN1CCN(Cc2ccc3c(c2)CN(Cc2cnc(-c4ccccc4)s2)CCO3)CC1	x	-11%	x	x	x
Cn1nc([N+](=O)[O-])nc1Sc1nnc(-c2ccccc2)o1	u	22µM*	2%	10%	-8%
O=C(CN1CCN(S(=O)(=O)c2ccc(F)cc2)CC1)c1ccc(O)c(O)c1	22µM*	-19%	4%	13%	-8%
COc1cc(C#Cc2c(-c3ccccc3)n(C)c3ccccc23)cc(OC)c1	7.9µM*	-1%	-6%	52%	-34%
COc1cccc(-c2nc(CS(=O)CC(=O)NCCCOC(C)C)c(C)o2)c1 (stereo not given)	25µM*	-21%	4%	3%	29%
CS(=O)(=O)N(CC(N)=O)c1ccc(F)c(Cl)c1	1%	u	2%	21%	0.32µM*
O=c1cc(CCl)[nH]c2nc3ccccc3n12	22µM*	-10%	2%	22%	-4%
N#Cc1c(SCC(=O)Nc2nncs2)sc2c(O)cc(=O)[nH]c12	35µM*	-9%	u	-9%	-37%
COc1ccc(-c2cc(C(=O)O)c(C)o2)cc1OC	-9%	13µM*	-2%	2%	-20%
CCCN1CCC(=O)N([C@H](CSc2ccc(C)cc2)Cc2ccccc2)CC1	u	-16%	1%	-12%	200%
C=CCN1CC[C@]23c4c5ccc(O)c4OC2C(=O)CC[C@@]3(O)C1C5 (stereo not given in full)	40µM*	-17%	-10%	10%	-13%
O=C(CSc1ccc(-c2ccco2)nn1)Nc1ccccc1	7.1µM*	-29%	1%	-2%	-27%
O=C(NC(=S)Nc1ccc2c(c1)OCCO2)c1ccccc1	8.9µM*	-17%	-4%	6%	-27%
COc1cc(OC)cc(-c2c(C#Cc3ccsc3)c3cc(-c4ccc(OC)c(OC)c4)ccc3n2C)c1	x	-4%	x	2%	-16%
O=C(CN1CCN(S(=O)(=O)c2ccc(Cl)cc2)CC1)c1ccc(O)c(O)c1	20µM*	-19%	-4%	61%	-42%
CNS(=O)(=O)c1cn(CC(=O)N2CCN(c3cccc(C)c3C)CC2)cc1S(=O)(=O)NC	0%	-15%	24%	x	x
O=C(NC1CC(=O)N(c2ccccc2)C1)c1cccs1 (stereo not given)	7%	-16%	2%	x	x
CCC(NC(=O)C(C)NC)C(=O)N1CCCC1C(=O)NC1CCCc2ccccc21 (stereo not given)	32µM*	-8%	8%	24%	-11%
CC(=O)c1ccc(-c2ccc3c4c(ccc3c2)OC(CNC(=O)[C@@H]2CCCN2C(C)=O)C4)s1 (stereo not given in full)	x	19%	x	x	x
O=C(O)CN1CCN(Cc2ccc(F)cc2Cl)C1=O	8.9µM*	7%	-3%	5%	-11%
SMILES	Sm TGR inh	FMDV inh	AmpC inh detg	AMA1 RON2 block	AmpC inh no detg
CCOc1cc(/C=N/Nc2nnc(C)n2N)ccc1O	50µM*	-19%	13%	63%	-4%
Cc1c(NC(=O)c2ccc(-c3cccc([N+](=O)[O-])c3)o2)cccc1-c1nc2cc(Cl)ccc2o1	35µM*	48%	23%	x	x
Cc1oc(-c2ccccc2F)nc1CS(=O)CC(=O)NCc1ccccc1 (stereo not given)	-20%	33%	u	-1%	7%
CC[n+]1ccc(C[n+]2ccccc2)c2ccccc21	-20%	-26%	32µM*	-4%[11.6 µM]	u
COc1ccc(-c2[nH]ncc2CN2CCOc3c(cc(-c4cccc(OC)n4)cc3OC)C2)cc1	x	0%	x	x	x
O=C(/C=C/c1ccc(F)cc1)c1ccccc1Br	-27%	22µM*	-10%	12%	-22%
Cc1ccc(-n2c(=O)c3c(c4cc(C)ccc4n3C)n(CC(=O)NCCC3=CCCCC3)c2=O)cc1	-2%	-14%	23%	x	x
CC(C)(C)C(=O)C(Cl)C(=O)Nc1ccccc1 (stereo not given)	22µM*	-9%	u	5%	-13%
COc1ccc(CC2c3cc(OC)c(OC)cc3CCN2C)cc1OC (stereo not given)	1%	-21%	u	-9%	-4%
NC(=O)C1(N2CCCCC2)CCN(C(=O)Nc2ccc(Cl)c(Cl)c2)CC1	2%	-20%	-1%	x	x
O=C(N/N=C/c1ccco1)c1cnccn1	5%	x	-9%	12%	-4%
Cc1cccc(NC(=O)CC2C(=O)OCCN2Cc2ccccc2)c1 (stereo not given)	-23%	-16%	0%	x	x
Cn1cccc1Cc1nnc(SCC(=O)NCC2CCCO2)n1CCc1ccccc1 (stereo not given)	-10%	22%	u	3%	57%
Cc1c(CC(=O)NCc2ccccc2)c(=O)oc2c(C)c(O)ccc12	0%	-7%	1%	x	x
NC(=O)c1ccsc1NC(=O)CCS(=O)(=O)c1ccc(Cl)cc1	3.2µM*	0%	3%	1%	-21%
Cc1ccccc1C(=O)N1CCN(c2ccc(NC(=O)c3cccc(OC(C)C)c3)cc2)CC1	0%	16µM*	-11%	4%	-19%
O=C1NC(c2ccccc2)=N/C1=C/c1ccco1	50µM*	68%	-14%	-4%	1%
CCCCn1c(O)c(C(CC)=NCCN2CCCCC2)c(=O)[nH]c1=O	10µM*	-13%	-16%	10%	158%
CC(C)c1c(C(=O)NCc2cccnc2)cnn1-c1nccc(-c2ccccc2F)n1	x	-28%	x	x	x
COC(=O)c1c(N2C(=O)[C@H]3[C@@H](C2=O)[C@]2(C(=O)Nc4c(C)cc(C)cc42)N2CCC[C@@H]32)sc(C)c1C	-19%	-9%	-12%	-5%	95%
COc1cccc(-c2nc(CS(=O)CC(=O)NC(C)CCc3ccccc3)c(C)o2)c1 (stereo not given)	10µM*	-17%	4%	5%	179%
CCN(Cc1ccccc1)Cc1c(O)ccc2c(=O)c(-c3ccc(Cl)cc3)coc12	-14%	10%	1%	x	x
Cc1ccccc1NC(=O)CSc1nnc(-c2ccco2)n1N	-9%	-13%	u	7%	-5%
